Tests used:
Details in all cases: concentration: 1 μM, replicates: in singlicate; n = 1
[1] = tested on: MTOR
[2] = tested on: MUSK
[3] = tested on: MYLK2
[4] = tested on: MYLK4
[5] = tested on: MYLK
[6] = tested on: MYO3A
[7] = tested on: MYO3B
[8] = tested on: T1, NDR1
T1 construct: gene STK38

[9] = tested on: NDR2
[10] = tested on: NEK10
[11] = tested on: NEK11
[12] = tested on: NEK1
[13] = tested on: NEK2
[14] = tested on: NEK3
[15] = tested on: NEK4
[16] = tested on: NEK5
[17] = tested on: NEK6
[18] = tested on: NEK7
[19] = tested on: NEK9
[20] = tested on: T2, NIK
T2 construct: gene MAP3K14
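Further: KINOMEscan kinase panel screen.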

| SMILES | %Inh [1] | %Inh [2] | %Inh [3] | %Inh [4] | %Inh [5] | %Inh [6] | %Inh [7] | %Inh [8] | %Inh [9] | %Inh [10] | %Inh [11] | %Inh [12] | %Inh [13] | %Inh [14] | %Inh [15] | %Inh [16] | %Inh [17] | %Inh [18] | %Inh [19] | %Inh [20] |
| --- | --- | --- | --- | --- | --- | --- | --- | --- | --- | --- | --- | --- | --- | --- | --- | --- | --- | --- | --- | --- |
| NCCC(NC(=O)c1cc(Br)c(-c2ccnc3[nH]ccc23)s1)c1ccccc1.O=C(O)C(F)(F)F.O=C(O)C(F)(F)F (stereo not shown) [GSK1307810] | 12% | 11% | 8% | 99.9% | 34% | 0% | 0% | 96.7% | 96.7% | 9% | 30% | 71% | 19% | 0% | 0% | 96.3% | 3% | 0% | 4% | 49% |
| Cc1cccc(Nc2nc(N[C@H]3CCCC[C@H]3N)ncc2C(N)=O)c1.Cl [GSK986310] | 0% | 27% | 7% | 93.8% | 29% | 8% | 0% | 27% | 0% | 71% | 0% | 2% | 15% | 19% | 24% | 13% | 10% | 8% | 25% | 23% |
| Cc1ccc(NC(=O)c2cccc(N3CCCCC3)c2)cc1-c1ccc(C(=O)NCC2CC2)cc1 [GSK1917008] | 14% | 1% | 9% | 9% | 17% | 0% | 12% | 0% | 0% | 0% | 0% | 27% | 16% | 11% | 23% | 12% | 0% | 13% | 35% | 68% |
| N#Cc1cnc2cc(-c3cnc(CNCCN4CCOCC4)s3)ccc2c1Nc1ccc(Oc2ccccc2)cc1 [GW664114] | 12% | 3% | 0% | 13% | 6% | 55% | 48% | 14% | 0% | 4% | 25% | 0% | 82% | 20% | 1% | 0% | 0% | 0% | 17% | 0% |
| CN(c1ccc(F)c(NC(=O)c2cccc(OC(C)(C)C#N)c2Cl)c1)c1ccc2nc(NC(=O)C3CC3)sc2n1 | 0% | 0% | 0% | 0% | 30% | 0% | 0% | 0% | 29% | 0% | 0% | 3% | 0% | 7% | 1% | 0% | 0% | 8% | 5% | 0% |
| Cl.Cl.NCC(NC(=O)c1cc(-c2cccnc2)c(-c2ccnc3[nH]ccc23)s1)c1ccccc1 (stereo not shown) [GSK1323434] | 10% | 18% | 15% | 98.2% | 23% | 39% | 0% | 67% | 13% | 79% | 15% | 13% | 1% | 18% | 24% | 13% | 4% | 0% | 11% | 35% |
| O=C1NC(=O)C(c2ccccc2Cl)=C1Nc1cccc(Cl)c1 [SB-342409] | 4% | 8% | 11% | 3% | 9% | 0% | 3% | 1% | 0% | 51% | 0% | 5% | 10% | 56% | 11% | 7% | 1% | 16% | 20% | 0% |
| O=C(O)C(F)(F)F.O=c1[nH]ccc2nc(N[C@@H]3CCNC3)nc(Nc3ccc4c(c3)S(=O)(=O)CC4)c12 [GSK2181306] | 1% | 0% | 78% | 60% | 98.1% | 74% | 4% | 89% | 89% | 95.3% | 0% | 6% | 46% | 8% | 16% | 0% | 3% | 5% | 19% | 77% |
| Cc1ccc(O)cc1Nc1ccnc2ccc(C(C)(C)C)cc12 [GW856805] | 0% | 27% | 5% | 13% | 25% | 13% | 6% | 18% | 23% | 27% | 23% | 21% | 9% | 39% | 1% | 17% | 20% | 25% | 10% | 31% |
| CCOc1nccc(-c2c(-c3ccc(F)cc3)ncn2C2CCNCC2)n1 [SB-249175] | 0% | 0% | 0% | 19% | 31% | 90% | 0% | 6% | 12% | 27% | 50% | 9% | 0% | 13% | 0% | 31% | 4% | 10% | 7% | 5% |
| CN(c1ccc(NC(=O)N2CCN(CCCN3CCOCC3)CC2)cc1)c1ccnc(Nc2ccc(CS(C)(=O)=O)cc2)n1.Cl [GW830899] | 0% | 12% | 9% | 1% | 0% | 0% | 0% | 3% | 0% | 0% | 0% | 0% | 14% | 9% | 0% | 3% | 14% | 0% | 0% | 0% |
| CNc1nccc(-c2ccc3c(N)n[nH]c3c2)n1 [GSK2206003] | 11% | 3% | 60% | 97.1% | 68% | 53% | 0% | 24% | 9% | 29% | 0% | 4% | 2% | 2% | 0% | 14% | 0% | 0% | 9% | 33% |
| O=C(O)C(F)(F)F.O=c1[nH]ccc2nc(N[C@@H]3CCNC3)nc(Nc3cc(Cl)cc(Cl)c3)c12 [GSK2188764] | 9% | 3% | 50% | 36% | 92.4% | 59% | 0% | 82% | 68% | 81% | 0% | 28% | 23% | 23% | 17% | 14% | 0% | 13% | 25% | 64% |
| O=C(Nc1n[nH]c2nc(-c3ccccc3O)ccc12)C1CC1 [SB-711880] | 16% | 0% | 85% | 0% | 28% | 36% | 1% | 6% | 0% | 0% | 0% | 0% | 0% | 18% | 0% | 0% | 0% | 3% | 6% | 18% |
| Cn1cc(-c2cnc(N)c3c(-c4ccc5c(c4)CCN5C(=O)Cc4ccccc4)csc23)cn1 [GSK2593074] | 0% | 24% | 55% | 0% | 4% | 0% | 45% | 10% | 2% | 22% | 47% | 0% | 28% | 1% | 0% | 5% | 0% | 0% | 0% | 0% |
| Nc1ncnc2scc(-c3ccc(NC(=O)Cc4cc(F)ccc4F)cc3)c12.O=C(O)C(F)(F)F [SB-731254-M] | 0% | 2% | 38% | 72% | 8% | 29% | 0% | 12% | 25% | 0% | 36% | 20% | 24% | 35% | 16% | 47% | 3% | 0% | 20% | 0% |
| COC(=O)Nc1nc2cc(Oc3ccc(NC(=O)Nc4cccc(SC)c4)cc3)ccc2[nH]1.Cl [GW697999] | 28% | 98.9% | 2% | 0% | 11% | 25% | 0% | 11% | 0% | 7% | 22% | 0% | 0% | 4% | 4% | 11% | 0% | 0% | 3% | 0% |
| Nc1cccc(-c2ccc3c(N)n[nH]c3c2)c1 [GSK2193613] | 13% | 20% | 92.3% | 96.9% | 40% | 45% | 0% | 27% | 13% | 10% | 17% | 11% | 11% | 0% | 0% | 6% | 0% | 0% | 8% | 6% |
| COc1cccc(NC(=O)NCCNc2ccnc(Nc3ccc(F)cc3)n2)c1 [GSK1379879] | 32% | 5% | 0% | 0% | 16% | 22% | 0% | 18% | 0% | 0% | 0% | 0% | 0% | 9% | 0% | 11% | 0% | 0% | 0% | 27% |
| Cl.O=C(Nc1ccc(Oc2ccc3[nH]c(NC(=O)c4ccco4)nc3c2)cc1)Nc1cc(C(F)(F)F)ccc1F [GW683134] | 5% | 98.6% | 75% | 3% | 0% | 0% | 9% | 0% | 0% | 0% | 0% | 0% | 2% | 0% | 0% | 0% | 0% | 0% | 79% | 13% |

— publication PMC5540273 (PLoS ONE, 2017)
